Sampled rows, rich in hits. Any-hit rate of the full collection: about 3%.
aSyn 5UTR inh: MLPCN primary screen, SNCA 5' untranslated region; inhibition, % (tested at 7.5 µM); AID 1813, 2009; actives 0.82% (n = 300,000); alpha-synuclein 5'UTR reporter, inhibitor activity; in the data active = inhibition above about 60%; inconclusive = no clear call, values can overlap the other calls;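 note: H4 neuroglioblastoma cells stably carrying SNCA 5'UTR luciferase fusion; 0% = DMSO wells and 100% = positive control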
IEC-6 tox: cytotoxicity in IEC-6 intestinal epithelial cells, primary screen, cytotoxicity control for KLF5 inhibitor project, cell-based, luminescence; IEC-6 cytotoxicity, luminescence viability; inhibition, % at 5 µM; actives 0.78% (n = 290,000); AID 1825, 2009;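 note: 0% = plate median of test compound wells and 100% = cytotoxic reference compound wells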
SKKanGAS inh: S. pyogenes SKKanGAS growth inhibitors in kanamycin, primary screen, streptokinase expression inhibitor project, SKKanGAS strain, BacTiter-Glo luminescence; 6 h; actives 1.3% (n = 300,000); inhibition, % at 7.5 µM;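 active = mean replicate score, as percent of positive control median, at least 50; inconclusive = mean below 50 but one replicate at or above 50; inactive = mean and every replicate below 50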;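 note: strain carries kanamycin resistance gene driven by streptokinase promoter and grows in 40 µg/ml kanamycin; loss of luminescence reflects streptokinase promoter inhibition or plain growth inhibition; 0% = median of DMSO wells and 100% = positive control at its reference dose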
CSC inhib: cancer stem cell viability inhibitors, primary screen, luminescence. actives 1.1% (n = 300,000). AID 2717, 2010. cancer stem cell-like cells viability. inhibition, % at 7.5 µM; in the data active = inhibition above about 75%; inconclusive = no clear call, values can overlap the other calls; tested in HMLE shEcad cells
KLF5 inhibitor: KLF5 expression inhibitors, primary screen, DLD-1 cells, luminescence. DLD-1 KLF5 promoter-luciferase reporter. inhibition, % at 5 µM. actives 0.23% (n = 290,000);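 active = inhibition above a per-plate limit of that plate's mean compound inhibition plus 3 SD, cut at about 60% in these data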;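 note: 0% = DMSO wells and 100% = LY294002 at 200 µM; higher means less KLF5 promoter-driven luciferase light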
IEC-6 tox confirm: cytotoxic compounds in IEC-6 epithelial cells, confirmation, cytotoxicity control, cell-based, luminescence; shares compounds with IEC-6 tox; IEC-6 rat intestinal epithelial viability; inhibition, % at 5 µM; actives 63% (n = 1,900); AID 1907, 2009;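 note: 0% = vehicle and 100% = reference cytotoxic drug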
Active calls of the source: *; ? = inconclusive; . = no result shown. Cut-off read from the data, not from the text of the source, unless noted: active = inhibition above about 22%; inactive = the rest.

SMILES	aSyn 5UTR inh	IEC-6 tox	SKKanGAS inh	CSC inhib	KLF5 inhibitor	IEC-6 tox confirm
O=[N+]([O-])c1ccc(N/N=C/c2ccccc2O)cc1	-165.1	1.5	6.8	62.1	-164.5	.
Cc1cccc(C(=O)NC(=S)NNC(=O)Cc2ccccc2)c1	-11.6	3.0	19.7	-7.5	-17.6	.
CCS(=O)(=O)CCSC1OC(COC(C)=O)C(OC(C)=O)C(OC(C)=O)C1OC(C)=O (stereo not given)	-5.0	0.0	4.1	3.1	-12.9	.
CC1(C)CN=C(N(Cc2ccccc2)C(=O)Nc2ccccc2)S1	-153.9	-5.2	-4.2	-16.8	-34.2	.
CC(=O)Nc1nnc(-c2ccc3c(c2)CCCC3)o1	-66.7	-2.1	7.2	5.0	-149.0	.
Cc1cc(NC(=O)c2cc(-c3ccncc3)nc3c(C)cccc23)no1	32.1	59.7*	-4.7	61.3	33.7	43.8*
CCc1nnc(N/N=C/c2ccccc2Cl)n1N	-10.4	100.3*	-7.5	2.9	39.0	-6.1
CC(C)C(=O)NC(c1cccc([N+](=O)[O-])c1)c1ccc2cccnc2c1O (stereo not given)	90.7*	25.0*	23.9	99.7*	78.9*	67.0*
N=C1C(c2ccccc2)=C(O)CN1c1cccc2ccccc12	26.6	5.3	0.3	-14.1	-18.5	.
O=C(O)c1nn(CCOc2c(Cl)cccc2Cl)c(=O)c2ccccc12	-5.1	39.7*	-1.0	11.6	29.3	17.7
O=C(NCC1CCCN1S(=O)(=O)c1cccs1)c1c(F)cccc1F (stereo not given)	1.1	.	-1.0	-9.8	.	.
COC(=O)CCC[C@H]1CC2(C[C@H](CCCO[Si](C)(C)C(C)(C)C)N1C(=O)OC(C)(C)C)OCCO2	.	.	.	30.0	.	.
CCN(CC)CCOc1ccc2c(c1)C(=NO)c1cc(OCCN(CC)CC)ccc1-2	8.1	37.4*	-8.2	68.7	3.8	21.1
CCN1C/C(=C/c2ccc(OC)c(O)c2)C(=O)/C(=C/c2ccc(OC)c(O)c2)C1	116.0*	31.6*	0.6	102.4*	26.5	42.3*
Cc1ccc(N=N/C(=C\O)C(=O)c2ccncc2)cc1	10.9	1.8	1.3	19.8	-2.4	.
O=C(Nc1nc2c(F)cccc2s1)c1ccc([N+](=O)[O-])o1	-95.4	40.3*	13.9	9.7	-47.2	15.2
CCOc1ccc(CCNC(=O)CSc2n[nH]c(N)n2)cc1OCC	32.1	-1.5	-1.7	-7.0	-17.1	.
CC(C)OC(=O)c1ccc(NC(=O)c2ccccc2)cc1	-78.3	2.4	-6.1	-1.4	-110.5	.
Cc1cc(C)cc(OCCn2nnc3ccccc32)c1	-126.4	-3.0	3.3	-13.1	-76.3	.
O=C(Nc1ccc(Cl)cc1)Nc1ccon1	-129.1	29.2*	-5.3	.	-19.3	8.9
Cc1c(Nc2cc(Cl)c3nonc3c2[N+](=O)[O-])c(=O)n(-c2ccccc2)n1C	.	96.5*	.	.	3.3	8.8
CCOC(=O)c1[nH]c(C)c(C(=O)N2CCN(c3ccccc3)CC2)c1C	4.1	-1.4	-13.1	-11.6	-29.1	.
COc1ccc(/C=C2\CN(Cc3ccccc3)C/C(=C\c3ccc(OC)c(O)c3)C2=O)cc1O	106.7*	32.6*	21.3	118.8*	24.6	14.8
OC1(c2ccc(Cl)cc2)CCN(Cc2cn[nH]c2-c2ccc(F)cc2)CC1	?	43.1*	-2.6	12.6	-13.1	26.0*
CCOc1ccc(C(=O)Nc2ccc(S(=O)(=O)N3C[C@@H]4C[C@@H](C3)c3cccc(=O)n3C4)cc2)cc1	.	.	.	-8.9	.	.
SMILES	aSyn 5UTR inh	IEC-6 tox	SKKanGAS inh	CSC inhib	KLF5 inhibitor	IEC-6 tox confirm
O=C1C(Cl)=C(NCc2cccnc2)C(=O)c2ccccc21	-141.3	99.3*	-0.3	24.0	2.6	57.0*
NC(=O)COC(=O)c1ccccc1Nc1ccc(SC(F)F)cc1	-81.6	16.5	5.8	43.6	-41.5	.
COc1ccc(-[n+]2c(C)cc(/C=C3\Sc4ccccc4N3C)cc2C)cc1	-3.5	31.9*	39.6	55.8	15.8	65.3*
CCS(=O)(=O)n1nc(-c2ccccc2)nc1SC	-32.2	-2.7	-4.7	-1.0	-89.2	.
O=C(Nc1ccc(-n2cccn2)cc1)C1CCCCN1Cc1cccc2c1OCO2 (stereo not given)	-2.1	54.1*	-1.6	62.2	39.3	36.9*
O=C(NNC(=O)C12CC3CC(CC(C3)C1)C2)c1ccccn1	-49.7	22.1*	3.9	17.1	39.2	38.9*
O=C(NCC(=O)N1CCc2ccccc2C1)c1ccccc1Cl	-101.1	-2.3	-0.6	4.6	-58.3	.
C/C(Cc1ccccc1)=N\NC(=O)c1ccccn1	-66.7	-6.0	-11.1	-1.6	-188.2	.
O=C(Nc1ccc(Cc2ccncc2)cc1)c1cc(F)c(F)cc1Cl	52.9	31.2*	-0.5	.	-15.1	48.4*
O=C(/C=C/c1ccco1)Nc1ccccn1	12.2	27.5*	6.1	48.5	-111.6	58.5*
O=C(Nc1ccc2nc3n(c(=O)c2c1)CCCCC3)c1cc([N+](=O)[O-])ccc1F	-42.0	62.4*	19.4	?	9.7	15.7
O=C(NCc1ccncc1)c1cc(F)c(F)cc1Cl	4.6	1.8	-6.7	-3.3	6.6	.
COCCn1c(SCC(=O)NC2CCCC2)nnc1C(C)C	6.0	2.3	-2.8	-12.1	-3.5	.
O=C(Nc1cccc2ccccc12)c1ccc([N+](=O)[O-])o1	-178.8	95.7*	52.5*	67.2	-34.4	22.1*
Cc1ccc(N2CCN(S(=O)(=O)c3ccc4oc(=O)ccc4c3)CC2)cc1Cl	6.2	5.4	-7.1	.	-25.1	.
COC(=O)c1cc(C(=O)Cc2ccccc2)c[nH]1	-4.9	5.0	-0.8	-16.4	-12.4	.
COc1ccc(OC)c2c1C(=O)C(Cl)=C(Cl)C2=O	-88.8	86.4*	34.0	96.4*	7.5	63.0*
Cc1ccc(N=Cc2cc3c(cc2O)OC(N)=C(C#N)C3c2ccccc2)cc1 (stereo not given)	-34.4	-2.5	4.6	-1.4	-15.5	.
O=C(CCSc1ccccc1)N1CCN(c2ccccc2)CC1	-136.6	-8.1	-11.6	-10.8	-58.7	.
C=C(C)COc1ccc(-c2n[nH]c(C)c2Oc2ccccc2OC)c(O)c1	-22.8	5.9	4.4	-7.3	-1.3	.
CCC(C)NCCOCCOc1ccc(Cl)c2ccccc12 (stereo not given)	2.8	33.9*	-4.9	.	-14.3	14.8
O=C(Cc1noc2ccccc12)Nc1ccccn1	-89.1	-4.4	6.4	-3.5	-56.7	.
COc1cccc(C(=O)NCC(=O)OCC(=O)Nc2cc(OC)c([N+](=O)[O-])cc2C)c1	5.5	1.4	-10.4	3.1	-12.6	.
Fc1ccc(-c2csc(Nc3ccccn3)n2)cc1	-77.0	32.3*	-3.2	12.6	-278.4	10.0
